FBPA Giardia inh: inhibitors of Giardia lamblia fructose-1,6-bisphosphate aldolase; A8B2U2; purified Giardia FBPA; Potency, µM (top dose mostly 59.6 µM), most hits filed as inhibitors; 290,000 compounds, 0.71% hits; further: nearly all actives have a fitted effect of over 55% in size
Target sequence (A8B2U2 whole entry, looked up): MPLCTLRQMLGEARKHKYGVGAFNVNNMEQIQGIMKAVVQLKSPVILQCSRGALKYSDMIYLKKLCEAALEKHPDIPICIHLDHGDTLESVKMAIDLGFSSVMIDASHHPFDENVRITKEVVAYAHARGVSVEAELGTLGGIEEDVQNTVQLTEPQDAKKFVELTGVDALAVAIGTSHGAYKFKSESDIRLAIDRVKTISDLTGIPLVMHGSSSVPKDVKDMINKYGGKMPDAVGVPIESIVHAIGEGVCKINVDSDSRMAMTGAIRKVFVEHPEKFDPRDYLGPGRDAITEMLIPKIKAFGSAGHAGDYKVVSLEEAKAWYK
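40 nM FBPA preincubated 10 min at RT with compound (up to 57.5 uM final), then substrate plus GAPDH/TPI/NAD/arsenate coupling and diaphorase/resazurin added. Fluorescence read after 20 min at RT, 525/598 nm.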
Sm TGR inh: blocks Schistosoma mansoni thioredoxin glutathione reductase; Q962Y6; purified TGR, DTNB reduction, TNB absorbance 405 nm; Potency, µM (series often up to 114 µM), most hits filed as inhibitors; 360,000 compounds, 3% hits; AID 485364; further: nearly all actives have a fitted effect of over 60% in size
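First, TGR (20 nM dispensed) and NADPH were mixed with compound. Second, a 15 min room-temperature incubation followed. Third, further NADPH and then DTNB were added to start the reaction. Finally, TNB absorbance was monitored kinetically.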
RE007 growth inh: less growth of the S. pombe RE007 Vpr strain | S. pombe RE007 Vpr strain, BacTiter-Glo ATP luminescence, 24 h | Potency, µM (series often up to 92.2 µM), hits mostly inhibitors | 360,000 compounds, 0.21% hits | AID 651644; active means well fitted falling curve with a large enough effect; inconclusive means small, poorly fitted or top-dose-only effect; inactive means no such curve, though single readings can be large or run the other way; further: nearly all actives have a fitted effect of over 50% in size
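Fission yeast strain RE007, carrying one chromosomally integrated HIV-1 vpr copy, was seeded at OD 0.01 in PMG+AL medium with 23 nL pinned compound. After 24 h at 30 °C and 99% humidity, viability was read by BacTiter-Glo luminescence.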
AmpC inh detg: blocks E. coli AmpC beta-lactamase in detergent assay | P00811 | AmpC hydrolysis of nitrocefin, absorbance 480 nm, 0.01% Triton | Potency, µM (doses to about 114 µM), usual class: inhibitors | 370,000 compounds, 0.041% hits; further: nearly all actives have a fitted effect of over 25% in size
Target sequence (P00811 whole entry, looked up): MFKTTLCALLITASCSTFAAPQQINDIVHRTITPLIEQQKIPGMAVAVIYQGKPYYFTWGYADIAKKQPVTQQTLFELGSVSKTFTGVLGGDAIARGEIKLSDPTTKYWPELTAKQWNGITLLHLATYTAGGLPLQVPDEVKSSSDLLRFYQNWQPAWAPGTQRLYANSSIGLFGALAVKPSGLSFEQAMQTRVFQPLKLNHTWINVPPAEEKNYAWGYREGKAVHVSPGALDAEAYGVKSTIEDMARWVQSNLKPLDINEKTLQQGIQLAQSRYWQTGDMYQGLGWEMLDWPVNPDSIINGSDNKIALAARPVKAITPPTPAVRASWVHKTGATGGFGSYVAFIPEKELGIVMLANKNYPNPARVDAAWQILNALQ
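AmpC (5.3 nM in the dispensed reagent) in 20 mM phosphate pH 7.0 with 0.01% (detergent screen) or 0.0001% Triton X-100 was preincubated with compounds for 15 min at room temperature. Nitrocefin was then added from an 800 uM solution, and hydrolysis was followed at 480 nm.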
AmpC inh no detg: AmpC beta-lactamase inhibition without detergent. AmpC nitrocefin hydrolysis, absorbance 480 nm, 0.0001% Triton. Potency, µM (highest dose often 57.1 µM), actives largely listed as inhibitors. 330,000 compounds, 0.52% hits. AID 485341; further: nearly all actives have a fitted effect of over 20% in size
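AmpC (5.3 nM in the dispensed reagent) in 20 mM phosphate pH 7.0 with 0.01% (detergent screen) or 0.0001% Triton X-100 was preincubated with compounds for 15 min at room temperature. Nitrocefin was then added from an 800 uM solution, and hydrolysis was followed at 480 nm.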
Hits are given with their value; - = inactive; ? = inconclusive; . = no result shown; [ ] = dose if it differs, or a comment. Only some compounds are listed: those with a hit (about 3.4% of all), similar ones and a draw of the others. Unless noted, the call rests on the fitted dose curve; in most records, active means well fitted curve in the direction sought with a large enough effect; inconclusive means small, poorly fitted or top-dose-only effect, or another doubt; inactive means no such curve, though single readings can be large; an effect the other way counts as inactive or inconclusive.

SMILES | FBPA Giardia inh | Sm TGR inh | RE007 growth inh | AmpC inh detg | AmpC inh no detg
CCCCN(Cc1cc2cc(OC)ccc2[nH]c1=O)C(=O)c1ccco1 | - | 44.7µM | - | ? | -
COc1ccc(OC)c(CN2CCN(C(=O)c3cccc4ccccc34)CC2)c1 | - | - | - | - | -
CCN(CC)C(=O)Cc1c(OC)ccc2cc(Br)ccc12 | - | - | - | - | -
COC(=O)c1nc(NC(=O)C(C)C)n[nH]1 | - | 18µM | - | - | -
Cc1ccc(N=Cc2cc3c(cc2[N+](=O)[O-])OCO3)cc1[N+](=O)[O-] | . | . | - | . | .
C=CCN(C(=O)Nc1ccc(Cl)cc1)C1CC(=O)N(c2ccc(OC)cc2)C1=O (centres undefined) | - | - | - | ? | -
O=C(O)c1cc(-c2ccc(-c3ccc(F)cc3)o2)nc2ccccc12 | 20µM | 13µM | - | - | -
CC1=C(C#N)C(=O)NC(=O)/C1=C\c1ccc(-c2ccc(C)cc2[N+](=O)[O-])o1 | ? | 8.9µM | - | - | -
N#CC1CC(c2ccccc2)Nc2cc(Cl)ccc2N1 (centres undefined) | - | - | . | ? | 11µM
CCOc1cc(CN2CCC(N3CCC(C(=O)NC4CC4)CC3)CC2)ccc1O | . | . | - | . | .
CCC(Oc1ccccc1)C(=O)Nc1cc(-c2ccccc2OC)nn1-c1ccccc1 (centres undefined) | . | - | . | - | .
c1ccc(Cn2ncc3c(N4CCN(c5ccccc5)CC4)ncnc32)cc1 | . | . | - | . | .
Cc1ccc(CN2CCC(CO)(CC3CCCCO3)CC2)o1 (centres undefined) | - | 45µM | - | - | -
O=C(NC(=S)Nc1cccc(O)c1)c1ccco1 | ? | 7.9µM | . | - | -
CCCCN(CC)C(=O)c1nn(C)c2c1CSc1ccccc1-2 | . | 44.7µM | . | - | .
O=C(CNC(=O)c1ccccc1Br)N/N=C/c1ccco1 | - | - | - | - | -
Cc1ccc(-c2nc3cccc(C)n3c2Nc2ccc3c(c2)OCO3)o1 | . | ? | . | - | .
CC(=O)N1CCCC1c1nc2ccccc2n1Cc1ccc(F)cc1 (centres undefined) | . | - | . | - | .
O=C(CCl)N1CCN(S(=O)(=O)c2ccc3c(c2)OCCCO3)CC1 | . | 15.8µM | - | - | -
O=C(O)c1ccccc1C(=O)NCc1ccc(F)cc1 | - | - | - | - | -
N=C1SC(c2ccccc2)C(=O)N1c1ncc(Cc2ccccc2)s1 (centres undefined) | - | - | - | - | 31.6µM
COc1ccc(N2Cc3ccccc3C2=O)cc1 | - | - | ? | - | -
O=C(CCS(=O)(=O)c1ccccc1)N(CCCN1CCOCC1)c1nc2c(F)cccc2s1 | . | 11µM | - | - | -
CCN(CC(=O)Nc1c(F)cccc1F)C(=O)c1ccc(N2CCOCC2)c([N+](=O)[O-])c1 | . | 45µM | - | - | -
CC1=C/C(=C/N(C)C)C(=O)O1 | - | 20µM | - | ? | -
SMILES | FBPA Giardia inh | Sm TGR inh | RE007 growth inh | AmpC inh detg | AmpC inh no detg
C/C(Cn1nnc([N+](=O)[O-])n1)=N\NC(=O)c1ccncc1 | 20µM | - | - | - | -
O=S(=O)(c1ccc(Cl)s1)N1CCNCC1 | . | . | - | . | -
COC(=O)c1ccccc1NC(=S)NC(=O)CC(C)C | - | - | - | ? | -
COCCNC(=O)C1(C)Cc2c(-c3cccc(NC(C)=O)c3)ccnc2O1 (centres undefined) | . | . | - | . | .
CCOC(=O)C1CCCN(C(=O)c2ccc(C(=O)c3ccccc3)cc2)C1 (centres undefined) | . | - | - | ? | -
Cc1onc(-c2ccccc2)c1C(=O)NC(=S)NNC(=O)c1cc(-c2ccc(F)cc2)n[nH]1 | - | - | - | - | 2µM
CSc1nnc(-c2ccco2)c(-c2ccco2)n1 | 3.54µM | 1µM | - | - | -
Cc1cc(N2C(=O)C(O)=C(C(=O)c3ccc(C)o3)C2c2cccs2)no1 (centres undefined) | - | ? | - | ? | -
O=C(c1ccc(CS(=O)c2ccccc2Cl)o1)N1CCOCC1 (centres undefined) | . | 32µM | - | - | -
CNC(=S)N1CCn2cccc2C1c1ccc(F)cc1 (centres undefined) | ? | 35.5µM | - | - | -
CC(=O)c1sc(NC(=O)CCOc2ccccc2)nc1C | - | - | - | - | -
Cc1sc2nc(-c3cccs3)nc(N3CCCN(C)CC3)c2c1C | - | 45µM | . | - | -
O=C(CCn1nnnc1CN1CCOCC1)N1CCC(c2ccccc2F)C1 (centres undefined) | - | 25µM | - | - | -
O=C(COC(=O)C1CCN(S(=O)(=O)c2cccs2)CC1)Nc1ccccc1Br | - | - | - | - | -
O=C(CNC(=O)c1ccc(F)cc1)N/N=C/c1cc(Br)ccc1OCc1ccccc1 | - | - | - | - | ?
Cc1cc(CNC(=S)Nc2ccc(Br)cc2Cl)nn1C | - | 7.9µM | - | - | -
Cc1c([N+](=O)[O-])cc(N2C(=O)C=CC2=O)cc1[N+](=O)[O-] | . | . | - | . | .
CCCOc1ccccc1N/C(=N/c1nc(C)cc(C)n1)NC(=O)COc1ccc(OC)cc1 | - | - | - | - | -
CC(=O)OCC1=C(C(=O)O)N2C(=O)[C@@H](NC(=O)Cc3cccs3)[C@@H]2SC1 | - | . | . | . | .
C[n+]1ccc(/C=C/c2ccccc2O)c2ccccc21 | - | - | - | - | -
CCN(CC)CCCN1C(=O)C(O)=C(C(=O)c2ccc(C)o2)C1c1cccs1 (centres undefined) | - | 45µM | . | - | -
COC(=O)c1ccccc1NC(=O)N1CSC[C@H]1C(=O)OC | - | 28µM | - | - | -
Cc1ccc2c(c1)C(N1CCCC1=O)CC(c1ccco1)N2 (centres undefined) | ? | 10µM | ? | ? | -
Cc1ccc(S(=O)(=O)NNC(=O)c2ccc(F)cc2)cc1 | - | - | - | - | -
COc1ccc(CN2CC(C(=O)NCCCN3CCN(C)CC3)CC2=O)cc1 (centres undefined) | - | - | - | - | -
CCN(CC)CCCN1C(=O)C(O)=C(C(=O)c2ccc(C)o2)C1c1ccc(C)o1 (centres undefined) | - | 50µM | - | - | -

Screens as filed in PubChem.
